The text below walks through data of PubChem BioAssay (Tox21).

“And” between values parts separate entries of the source, which are not always exact repeats. Equal entries are not always repeated. Unmarked numbers belong to inactive results. Inconclusive results are not listed. The source made the active and inactive calls. Unless noted, calls come from the whole dose curve; as a rule, active = well fitted curve in the direction sought with a large enough effect in the repeat runs; inconclusive = weak or mixed curves; inactive = no such curve, though single readings can be large; an effect the other way counts as inactive or inconclusive.

Test [1] can be described thus: A CellTox Green Cytotoxicity Assay to monitor cytotoxicity in HEK293 cells - 32 hour (AID 1224881). Note: nearly all actives have a fitted effect of over 40% in size. Note: potency is the fitted concentration of half-maximal effect. The gist of the method:
(§1)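 Nonlytic real-time cytotoxicity: HEK293 + CellTox Green reagent plated, 5 h preincubation, pintool compound addition (23 nL in DMSO), 37 C for 40 h, fluorescence measured at successive time points.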

A short description of test [2]: A CellTox Green Cytotoxicity Assay to monitor cytotoxicity in HepG2 cells - 0 hour (AID 1224882). Note: nearly all actives have a fitted effect of over 35% in size. In short, it runs like this:
(§2)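 Read-out is fluorescence of a cyanine dye excluded from live cells that stains DNA of dead HepG2 cells, with signal proportional to cytotoxicity. Plates were read at 0, 8, 16, 24, 32 and 40 h after compound addition.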

Test [3] can be described thus: A CellTox Green Cytotoxicity Assay to monitor cytotoxicity in HepG2 cells - 32 hour (AID 1224883). Note: nearly all actives have a fitted effect of over 50% in size. Note: potency is the fitted concentration of half-maximal effect. The gist of the method:
as §2

The nature of test [4]: qHTS RealTime-Glo MT Cell Viability Assay in HepG2 cells - 16 hour (AID 1224885). Note: nearly all actives have a fitted effect of over 50% in size. The gist of the method: (§3)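 Cells + NanoLuc/prosubstrate dispensed (600 cells/well) → 5 h at 37 C/5% CO2 → compounds in DMSO transferred → 40 h incubation at 37 C, luminescence read at 0, 8, 16, 24, 32, 40 h.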
In general terms: qHTS replaces the single test concentration by a dilution series.

A short description of test [5]: qHTS RealTime-Glo MT Cell Viability Assay in HEK293 cells - 24 hour (AID 1224886). Note: nearly all actives have a fitted effect of over 50% in size. Note: potency is the fitted concentration of half-maximal effect. The gist of the method: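 Tox21 10K qHTS, HEK293, 600 cells/well, RealTime-Glo reagent co-dispensed with cells; 5 h preincubation, compound by pintool, 37 C, luminescence at 0–40 h.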
Test [6] is described as follows: qHTS RealTime-Glo MT Cell Viability Assay in HepG2 cells - 0 hour (AID 1224889). Note: nearly all actives have a fitted effect of over 50% in size. The gist of the method:
as §3

The nature of test [7]: A CellTox Green Cytotoxicity Assay to monitor cytotoxicity in HepG2 cells - 8 hour (AID 1224890). Note: nearly all actives have a fitted effect of over 45% in size. In short, it runs like this: as §2
The nature of test [8]: qHTS assay to identify small molecule antagonists of the estrogen receptor alpha (ER-alpha) signaling pathway using the BG1 cell line in the presence of 0.1 nM 17-beta-estradiol - cell viability counter screen (AID 1259241). Note: nearly all actives have a fitted effect of over 40% in size. Note: potency is the fitted concentration of half-maximal effect. The gist of the method:
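Cytotoxicity counter-screen: live-cell protease activity measured by fluorescence (30 min reagent step) in the same wells. Cells were VM7Luc4E2 with endogenous ER-alpha and ERE-driven luciferase, treated 22 hr at 37C alongside 0.1 nM 17beta-estradiol final.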

Test [9] is described as follows: qHTS assay to identify small molecule antagonists of the androgen receptor (AR) signaling pathway using the MDA cell line in the presence of 0.5 nM R1881 - cell viability counter screen (AID 1259242). Note: nearly all actives have a fitted effect of over 45% in size. Note: potency is the fitted concentration of half-maximal effect. In short, it runs like this: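 Counter screen for cytotoxicity run in the same wells as the AR antagonist reporter screen: MDA-kb2 cells were treated 16 hr with test compounds and 0.5 nM R1881, then live-cell protease activity was measured by fluorescence.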

The nature of test [10]: qHTS assay to identify small molecule HDAC inhibitors (AID 1259364). Note: nearly all actives have a fitted effect of over 45% in size. Note: potency is the fitted concentration of half-maximal effect. In short, it runs like this:
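Luminescence from a cell-permeant luminogenic class I/II HDAC substrate reports endogenous deacetylase activity in intact HCT-116 cells treated with compounds for 2 h.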

The nature of test [11]: qHTS assay to identify small molecule HDAC inhibitors - cell viability counter screen (AID 1259365). In short, it runs like this: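 CellTiter-Glo luminescence (30 min, room temperature) reported viability after a 2 h compound exposure at 37 C. Cells: wild-type HCT-116, 1,500 per well, seeded the night before.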
The nature of test [12]: qHTS assay to identify small molecule agonists of the sonic hedgehog signaling (Shh) pathway - cell viability counter screen (AID 1259366). Note: nearly all actives have a fitted effect of over 50% in size. Note: potency is the fitted concentration of half-maximal effect. The gist of the method:
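Cytotoxicity counter screen: CellTiter-Fluor reagent added after 23 h compound exposure, then 1 h at 37C and fluorescence read. Cells were 3T3 Gli1-Luc, seeded 2,000 per well and dosed 4 h post-plating.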

A short description of test [13]: qHTS assay to identify small molecule antagonists of the sonic hedgehog signaling (Shh) pathway - cell viability counter screen (AID 1259367). Note: nearly all actives have a fitted effect of over 55% in size. Note: potency is the fitted concentration of half-maximal effect. The gist of the method: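 NIH/3T3-derived Gli1-Luc reporter cells (2,000 per well) rested 4 hr at 37 C, then received DMSO compounds plus conditioned medium. After 23 hr of treatment, CellTiter-Fluor was added for 1 hr at 37C and fluorescence read.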

The nature of test [14]: qHTS assay to identify small molecule agonists of the sonic hedgehog signaling (Shh) pathway (AID 1259368; calls by dose curve; note: nearly all actives have a fitted effect of over 15% in size; note: potency is the fitted concentration of half-maximal effect). The gist of the method: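 3T3Gli1-Luc (NIH/3T3 clone, stable Gli1-Luc); 4 hr pre-incubation, then cpd in DMSO 24 hr, 37 C/5% CO2; luciferase reagent 30 min RT; luminescence.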
A short description of test [15]: qHTS RealTime-Glo MT Cell Viability Assay in HEK293 cells - 8 hour (AID 1224887). In short, it runs like this:
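Cells were seeded together with NanoLuc luciferase and a prosubstrate that viable cells reduce to a luciferase substrate. After a 5 h incubation at 37 C/5% CO2, compounds were added and luminescence was measured repeatedly during 40 h of treatment.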

Test [16] in a line: A CellTox Green Cytotoxicity Assay to monitor cytotoxicity in HEK293 cells - 16 hour (AID 1224888). Note: nearly all actives have a fitted effect of over 35% in size. The gist of the method: as §1
Test [17] addresses Estrogen receptor (Homo sapiens) (UniProt P03372). Nature of the test: qHTS assay to identify small molecule antagonists of the estrogen receptor alpha (ER-alpha) signaling pathway using the BG1 cell line in the presence of 0.1 nM 17-beta-estradiol (AID 1259244). Note: nearly all actives have a fitted effect of over 50% in size. The gist of the method:
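Cells: VM7Luc4E2, endogenous ER-alpha, 4x ERE-luc stable. Pre-culture 5 d, phenol red-free, charcoal-stripped FBS. Plated 24 h, compound + E2 0.1 nM final, 22 h 37C/5% CO2. Readout ONE-Glo luminescence.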

Test [18] in a line: qHTS assay to identify small molecule phospholipidosis (PLD) inducers (AID 1259344; active = well fitted curve in the direction sought with a large enough effect; an effect the other way counts as inactive or inconclusive). The gist of the method:
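HepG2 cells on collagen I, attached 4 h at 37 C, were co-treated with compound and LipidTOX Red dye for 24 h at 37 C, then fixed with paraformaldehyde plus Hoechst 33342 and imaged by high-content microscopy for phospholipid accumulation.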

The nature of test [19]: A CellTox Green Cytotoxicity Assay to monitor cytotoxicity in HEK293 cells - 8 hour (AID 1224884). Note: nearly all actives have a fitted effect of over 35% in size. The gist of the method:
as §1

Test [20] has as its target Androgen receptor (Homo sapiens) (UniProt P10275). Description: qHTS assay to identify small molecule antagonists of the androgen receptor (AR) signaling pathway using the MDA cell line in the presence of 0.5 nM R1881 (AID 1259243). Note: nearly all actives have a fitted effect of over 50% in size. Note: potency is the fitted concentration of half-maximal effect. In short, it runs like this: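 Luciferase luminescence is the read-out: compounds are tested for suppressing 0.5 nM R1881-driven MMTV reporter activity in MDA-kb2 cells after 16 hr at 37C.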

Estrogen receptor (Homo sapiens), sequence (P03372 whole entry, looked up): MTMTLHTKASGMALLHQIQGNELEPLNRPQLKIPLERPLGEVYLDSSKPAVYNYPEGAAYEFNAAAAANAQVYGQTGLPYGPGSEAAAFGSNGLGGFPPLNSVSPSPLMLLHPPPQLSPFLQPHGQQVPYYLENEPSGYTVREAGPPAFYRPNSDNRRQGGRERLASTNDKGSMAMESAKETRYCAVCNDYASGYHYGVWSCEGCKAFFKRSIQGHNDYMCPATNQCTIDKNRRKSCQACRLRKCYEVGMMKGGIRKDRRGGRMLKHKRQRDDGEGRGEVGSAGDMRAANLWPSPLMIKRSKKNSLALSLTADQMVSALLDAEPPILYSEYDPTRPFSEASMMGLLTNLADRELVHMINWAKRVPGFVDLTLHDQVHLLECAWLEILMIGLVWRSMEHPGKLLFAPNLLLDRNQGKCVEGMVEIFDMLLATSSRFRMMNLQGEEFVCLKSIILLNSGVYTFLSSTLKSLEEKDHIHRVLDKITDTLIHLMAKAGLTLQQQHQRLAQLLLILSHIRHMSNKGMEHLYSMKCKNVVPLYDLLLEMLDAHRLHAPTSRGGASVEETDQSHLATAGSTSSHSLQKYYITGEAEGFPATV
Androgen receptor (Homo sapiens), sequence (P10275 whole entry, looked up): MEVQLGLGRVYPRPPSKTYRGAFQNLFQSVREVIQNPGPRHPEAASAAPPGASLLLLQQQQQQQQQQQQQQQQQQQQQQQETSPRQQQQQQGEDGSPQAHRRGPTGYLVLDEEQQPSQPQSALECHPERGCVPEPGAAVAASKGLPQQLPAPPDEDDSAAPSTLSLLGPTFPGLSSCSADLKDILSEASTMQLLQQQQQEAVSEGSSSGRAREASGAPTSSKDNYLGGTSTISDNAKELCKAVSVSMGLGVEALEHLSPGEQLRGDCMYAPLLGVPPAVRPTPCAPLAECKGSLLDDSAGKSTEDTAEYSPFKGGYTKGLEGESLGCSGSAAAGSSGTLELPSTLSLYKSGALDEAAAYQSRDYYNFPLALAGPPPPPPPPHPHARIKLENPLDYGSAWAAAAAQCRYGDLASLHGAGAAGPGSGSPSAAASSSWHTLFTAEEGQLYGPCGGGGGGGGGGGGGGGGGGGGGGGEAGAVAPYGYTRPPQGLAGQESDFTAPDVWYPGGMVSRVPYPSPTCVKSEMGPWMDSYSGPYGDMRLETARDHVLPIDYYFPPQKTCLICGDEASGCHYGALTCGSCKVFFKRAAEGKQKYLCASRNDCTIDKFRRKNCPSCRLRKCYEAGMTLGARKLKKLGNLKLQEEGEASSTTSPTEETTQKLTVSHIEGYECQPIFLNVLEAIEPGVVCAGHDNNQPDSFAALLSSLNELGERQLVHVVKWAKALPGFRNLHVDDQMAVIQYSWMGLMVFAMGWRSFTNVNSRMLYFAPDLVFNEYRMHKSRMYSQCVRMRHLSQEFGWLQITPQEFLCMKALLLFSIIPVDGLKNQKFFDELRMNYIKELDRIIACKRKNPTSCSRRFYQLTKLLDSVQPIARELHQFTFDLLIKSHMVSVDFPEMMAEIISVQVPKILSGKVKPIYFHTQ

Take `CC(C)(c1ccccc1)c1ccccc1`: the Potency in test [1] was 51.1 µM (active). In addition, the Potency entry in test [2], in test [3], in test [4], in test [5], in test [6] and in [7] was “inactive” in each case. In addition, the Potency result in [8], in [9], in test [10], in test [11], in [12] and in test [13] was “inactive” in each case. Moreover, the Potency result in test [14] is “inactive”.
Regarding `COc1ccccc1Oc1c(NS(=O)(=O)c2ccc(C(C)(C)C)cc2)nc(-c2ncccn2)nc1OCCO`, the Potency entry in [1], in test [2], in [3], in [4], in [15] and in [16] was “inactive” in each case. The Potency entry in test [6], in test [7], in test [8], in test [9], in test [17] and in test [18] was “inactive” throughout. The Potency result in [10], in [11], in test [12] and in test [14] was “inactive” throughout. The Potency in test [13] was 26.6 µM (active).
For `C/C=C/C=C/C=O`, the Potency result in test [1], in test [2], in [19], in test [4], in [5] and in test [15] was “inactive” throughout. The Potency result in test [16], in [6], in test [7], in test [9], in [20] and in test [17] was “inactive” throughout. Besides, the Potency entry in test [10], in test [11], in test [12], in test [13] and in [14] was “inactive” throughout.
As for `C=C(C)C(=O)OCCOCCOC(=O)C(=C)C`, the Potency entry in [1], in test [2], in test [3], in test [4], in [5] and in [15] was “inactive” throughout. Moreover, the Potency result in test [16], in test [6], in test [7], in [9], in test [17] and in test [10] was “inactive” each time. Also, the Potency result in [11], in [12], in test [13] and in test [14] was “inactive” throughout.
Take `CN1CC(=O)N2[C@H](c3ccc4c(c3)OCO4)c3[nH]c4ccccc4c3C[C@@H]2C1=O`: the Potency entry in test [1], in test [2], in [19], in test [4], in test [5] and in [15] was “inactive” each time. For the same molecule, the Potency result in test [16], in [6], in [7], in test [9], in test [17] and in [18] was “inactive” each time. The Potency result in test [10], in test [11], in [12], in test [13] and in test [14] was “inactive” in each case.
As to `Nc1ccc(N=Nc2ccccc2)c(N)c1`, the Potency entry in test [1], in [2], in test [3], in test [16], in test [6] and in [7] was “inactive” throughout. In addition, the Potency entry in test [17] and in test [11] was “inactive” in each case. Further, the results for the Potency in [5], in test [10] and in test [14] were 42.7 µM (active), 1.5 µM (active) and 1.34 µM (active), respectively.
Take `C[C@@H]1CC(=O)NN=C1c1ccc(NN=C(C#N)C#N)cc1`: the Potency result in test [1], in [2], in [19], in [15], in [16] and in [7] was “inactive” throughout. Besides, the Potency entry in test [17], in test [18], in test [11] and in test [14] was “inactive” throughout. Also, the Potency in [3] was 16.9 µM (active) and 10.7 µM (active); in test [8], 21.1 µM (active) and 15 µM (active); in test [9], 11.9 µM (active); in test [20], 21.1 µM (active); in [12], 13.3 µM (active); in test [13], 13.3 µM (active).
